Reference: PubChem BioAssay AID456 (Sanford-Burnham Center for Chemical Genomics, 2006)
Hit rate of the full screen: of about 10,000 compounds, about 25 (0.2%) were called active. This is one part of a sample in which actives are shown more often than they occur. Entries with a potency or affinity are not part of this list. Unmarked numbers belong to inactive results.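 How the source made its calls: active means top tenth filtered wells with inhibition above zero that passed visual or statistical confirmation; inactive means the rest, including hits rejected on review.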

Test: suppression of endothelial VCAM-1 upregulation – imaging, high-content imaging, pooled HUVEC, TNFa stimulus (AID 456);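 on inhibition: VCAM-1 immunofluorescence minus red nonspecific channel after plate median normalization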
Conditions: HUVEC TNFa-induced VCAM-1 surface expression, immunofluorescence imaging;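 compounds screened at 5 µM final in the well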
With `COc1ccc(-c2nn3c(-c4ccncc4)nnc3s2)cc1OC` the inhibition was “inactive”.
For `Cc1c(NC(=O)Cn2nc(C(=O)O)c3ccccc3c2=O)c(=O)n(-c2ccccc2)n1C`, the inhibition was “inactive”.
For `O=C(CSc1nnnn1Cc1ccccc1)Nc1ccc2c(c1)OCO2`, the inhibition was “inactive”.
With `CC1CC(C)CN(Cc2nc3c(c(=O)n(C)c(=O)n3C)n2Cc2ccccc2Cl)C1` (configuration not stated) the inhibition was “inactive”.
With `COc1ccc(OC)c(NC(=O)CS(=O)(=O)c2ccccc2)c1` the inhibition was “inactive”.
For `CCOC(=O)CN1CC23C=CC(O2)C(C(=O)Nc2ccc(OCC)cc2)C3C1=O` (configuration not stated), the inhibition was “inactive”.
With `Cn1ccnc1SCC(=O)Nc1ccc2ccccc2c1` the inhibition was “inactive”.
In the case of `O=C(c1cnn2c(C(F)F)cc(-c3ccccc3)nc12)N1CCN2CCCC2C1` (configuration not stated), the inhibition is reported as “inactive”.
For `Cc1ccc(S(=O)(=O)N2CCCC(c3nnc4n3-c3ccccc3SC4)C2)cc1` (configuration not stated), the inhibition was “inactive”.
For `COc1ccc(C(N)=O)cc1N`, the inhibition was “inactive”.
For `COC(=O)CCN(C(=O)c1ccc2c(c1)OCO2)c1ccccn1`, the inhibition was “inactive”.
With `Nc1cc(N)cc(-c2nc3ccccc3o2)c1` the inhibition was “inactive”.
For `CCOc1ccc2ccccc2c1C(=O)N1CCN(c2ccccc2)CC1`, the inhibition was “inactive”.
For `Cc1ccc2cc(C(c3nnnn3C3CCCC3)N3CCN(c4ccc(F)cc4)CC3)c(=O)[nH]c2c1` (configuration not stated), the inhibition was “inactive”.
In the case of `O=C1c2oc3ccccc3c(=O)c2C(c2ccccn2)N1Cc1ccccc1` (configuration not stated), the inhibition is reported as “inactive”.
For `CCN(CC(=O)Nc1ccc(S(N)(=O)=O)cc1)S(=O)(=O)c1cc(C)ccc1OC`, the inhibition was “inactive”.
In the case of `CCCN1CCN(CCCNC(=O)Cn2nc(-c3ccc(Cl)cc3)ccc2=O)CC1`, the inhibition is reported as “inactive”.
With `CCCCn1cnc2c(c1=O)c1nc3ccccc3nc1n2Cc1ccc2c(c1)OCO2` the inhibition was “inactive”.
With `COc1ccccc1N1CCN(C(=O)C(Cc2ccccc2)NC(=O)C2CCCCC2)CC1` (configuration not stated) the inhibition was “inactive”.
For `CCOCCCNC(=O)C1CCCN(S(=O)(=O)CC)C1` (configuration not stated), the inhibition was “inactive”.
For `Cc1cc(C)nc(SC2=CS(=O)(=O)c3ccccc32)n1`, the inhibition was 99.6%.
In the case of `c1ccc(OCCCn2nnc(-c3cccnc3)n2)cc1`, the inhibition is reported as “inactive”.
For `N#Cc1c2n(c(=O)[nH]c1=O)CCCCC2`, the inhibition was “inactive”.
In the case of `Cn1c(=O)c2c(nc(SCCCO)n2Cc2ccccc2Cl)n(C)c1=O`, the inhibition is reported as “inactive”.
In the case of `Cc1cc(=O)n2[nH]c(-c3ccc(Cl)cc3)cc2n1`, the inhibition is reported as “inactive”.
With `CCOC(=O)c1sc(Nc2nc3c(OC)cccc3s2)nc1C` the inhibition was “inactive”.
For `Cc1cccc(N2CCN(C(=O)CCn3c(=S)[nH]c4cc5c(cc4c3=O)OCO5)CC2C)c1` (configuration not stated), the inhibition was “inactive”.
With `CC1Cc2ccccc2N1C(=O)CSc1nnc2n1C(C)(C)Cc1ccccc1-2` (configuration not stated) the inhibition was “inactive”.
For `Cc1ccc2nc(C(F)(F)F)c(C#N)c(N)c2c1`, the inhibition was 74.6% (active).
For `CC1=C(C(=O)OC2CCCCC2)C(c2ccc(C)o2)C2=C(CC(C)(C)CC2=O)N1` (configuration not stated), the inhibition was “inactive”.
With `Cc1ccc(CCSCC(=O)O)cn1` the inhibition was “inactive”.
In the case of `CCCC1(C(=O)OCC)NC(c2ccc(N(C)C)cc2)C2C(=O)N(c3ccccc3)C(=O)C21` (configuration not stated), the inhibition is reported as “inactive”.
For `O=C(Nc1ccccc1N1CCN(C(=O)c2ccc(Cl)cc2)CC1)c1cc2ccccc2o1`, the inhibition was “inactive”.
For `O=C(Nc1ccc(N2CCOCC2)c(Cl)c1)c1ccc(Br)o1`, the inhibition was “inactive”.
For `CC(C)(C)OC(=O)N1CCC(C(=O)N2CCCCCC2)CC1`, the inhibition was “inactive”.
In the case of `Cc1cc2ncn(C(=O)c3c(-c4ccccc4)noc3C)c2cc1C`, the inhibition is reported as “inactive”.
In the case of `COc1ccc(NC(=O)CN(c2cc(C)cc(C)c2)S(=O)(=O)c2c(C)noc2C)cc1OC`, the inhibition is reported as “inactive”.
In the case of `COc1cc2c(cc1OC)C(c1cccnc1)CC(=O)N2` (configuration not stated), the inhibition is reported as “inactive”.
For `COc1ccc(S(=O)(=O)NCC(=O)N(CC(=O)NCC2CCCO2)c2ccccc2C)cc1` (configuration not stated), the inhibition was “inactive”.
In the case of `Cc1ccccc1-c1nc2ccccc2c(=O)n1C1CCS(=O)(=O)C1` (configuration not stated), the inhibition is reported as “inactive”.
With `O=C(Nc1ccc(N2CCOCC2)c(F)c1)c1ccncc1` the inhibition was “inactive”.
For `CCOc1ccc2cc(C#N)c(SCC(=O)N3CCOCC3)nc2c1`, the inhibition was “inactive”.
In the case of `O=C(/C=C1\NC2(CCCC2)Cc2ccccc21)N1CCOCC1`, the inhibition is reported as “inactive”.
For `CCOC(=O)c1cc2c(=O)n3ccccc3nc2n(CC(C)C)c1=NC(=O)c1ccco1`, the inhibition was “inactive”.
With `COc1ccc(N2C(=O)CCC(C(=O)N3CCCCC3)C2c2ccc(OC)c(OC)c2)cc1` (configuration not stated) the inhibition was “inactive”.
For `CCOC(=O)Cn1nc(-c2ccc(Cl)cc2)cc1N`, the inhibition was “inactive”.
With `CCOC(=O)c1ccc(NC(=O)CSCc2ccco2)cc1` the inhibition was “inactive”.
